The source of these data is PubChem BioAssay (EPA / NIEHS).

Results filed as inconclusive are left out. Active and inactive are the calls of the source. Rule for the calls: active = hit-call score of the fitted dose curve at least 0.9, where 1 is the maximum; inconclusive = response in the unintended direction; inactive = score below 0.9.

Sequence of Hepatocyte nuclear factor 4-alpha (Homo sapiens) (P41235 whole entry, looked up, the tested form may be a part): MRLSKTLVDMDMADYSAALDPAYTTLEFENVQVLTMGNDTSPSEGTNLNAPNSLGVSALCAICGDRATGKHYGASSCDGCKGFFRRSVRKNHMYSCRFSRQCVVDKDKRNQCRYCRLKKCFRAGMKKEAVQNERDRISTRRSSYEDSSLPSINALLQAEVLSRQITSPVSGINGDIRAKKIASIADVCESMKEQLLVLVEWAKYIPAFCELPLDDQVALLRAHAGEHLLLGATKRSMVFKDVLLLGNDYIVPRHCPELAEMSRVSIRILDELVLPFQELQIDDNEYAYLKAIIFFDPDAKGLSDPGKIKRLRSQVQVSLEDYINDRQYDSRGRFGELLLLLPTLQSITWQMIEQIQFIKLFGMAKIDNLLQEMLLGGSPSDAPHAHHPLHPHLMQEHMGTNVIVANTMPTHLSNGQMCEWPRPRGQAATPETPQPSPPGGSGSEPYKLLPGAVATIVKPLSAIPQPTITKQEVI
Sequence of Oxysterols receptor LXR-beta (Homo sapiens) (P55055 whole entry, looked up, the tested form may be a part): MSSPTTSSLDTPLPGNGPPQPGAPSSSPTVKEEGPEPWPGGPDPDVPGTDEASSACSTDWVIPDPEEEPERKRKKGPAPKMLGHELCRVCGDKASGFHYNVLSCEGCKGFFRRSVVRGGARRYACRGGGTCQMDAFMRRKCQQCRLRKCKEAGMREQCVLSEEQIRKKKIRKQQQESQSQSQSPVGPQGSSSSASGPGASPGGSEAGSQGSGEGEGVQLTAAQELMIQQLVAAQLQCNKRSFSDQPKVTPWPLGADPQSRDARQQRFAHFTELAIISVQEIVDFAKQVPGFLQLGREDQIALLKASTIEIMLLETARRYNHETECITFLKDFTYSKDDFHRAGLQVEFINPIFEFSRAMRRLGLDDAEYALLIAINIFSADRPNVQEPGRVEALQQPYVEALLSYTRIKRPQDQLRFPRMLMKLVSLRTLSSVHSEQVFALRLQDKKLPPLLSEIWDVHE
Sequence of Oxysterols receptor LXR-alpha (Homo sapiens) (Q13133 whole entry, looked up, the tested form may be a part): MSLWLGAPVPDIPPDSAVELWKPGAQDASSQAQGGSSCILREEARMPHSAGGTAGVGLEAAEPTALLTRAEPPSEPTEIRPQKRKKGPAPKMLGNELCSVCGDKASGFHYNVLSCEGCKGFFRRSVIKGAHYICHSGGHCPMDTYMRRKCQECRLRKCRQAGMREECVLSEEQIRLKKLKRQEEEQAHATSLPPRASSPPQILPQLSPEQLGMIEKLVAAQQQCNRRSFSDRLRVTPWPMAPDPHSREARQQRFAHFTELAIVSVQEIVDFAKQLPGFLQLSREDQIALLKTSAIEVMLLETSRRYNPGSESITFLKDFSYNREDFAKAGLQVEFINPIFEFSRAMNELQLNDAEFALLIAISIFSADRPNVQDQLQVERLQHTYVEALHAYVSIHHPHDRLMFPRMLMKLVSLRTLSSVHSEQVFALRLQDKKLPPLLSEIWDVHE

The first assay concerns the target Oxysterols receptor LXR-alpha (Homo sapiens) (UniProt Q13133). Nature of the assay: ATG_LXRa_TRANS: Attagene TRANS-FACTORIAL HepG2 Assay for human Liver X Receptor alpha (LXRa) (AID 2282980). The conditions noted are these: HepG2 Attagene TRANS reporter, LXRa transactivation. The procedure, abridged:
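In this multiplexed TRANS system, compounds act on HepG2 cells carrying GAL4-UAS reporter units and a receptor-GAL4 fusion for 24 h. Induced reporter RNA is amplified, fluorescently labelled and sized by capillary electrophoresis, with DMSO as baseline.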
On to `O=S(=O)(O)c1cccc2c(S(=O)(=O)O)cccc12`, for which the call was inactive.

`COC(=O)OC`: the call was inactive.

Take `O=C1OC2(c3cc(Br)c(O)c(Br)c3Oc3c2cc(Br)c(O)c3Br)c2c(Cl)c(Cl)c(Cl)c(Cl)c21`: the result was inactive.

With `C[Si](O[Si](C)(C)C)O[Si](C)(C)C`, the outcome was inactive.

Regarding `Cc1ccc(C=O)s1`, the compound was classed as inactive.

Consider `CC(CCO)CCCC(C)(C)O` (configuration not stated), for which the call was inactive.

As to `CC1=CCC2C(C1)C2(C)C` (configuration not stated), the outcome was inactive.

Consider `CCCCCCCCCCCCCCCCCC(=O)OCC(CC)CCCC` (configuration not stated), for which the compound was classed as inactive.

Turning to `C=C(C)C(=O)Nc1ccc(Cl)c(Cl)c1`, the outcome was inactive.

As to `COC(=O)c1ccc(C)cc1`, the outcome was inactive.

As to `O=C1c2ccccc2C(=O)N1SC1CCCCC1`, the call was inactive.

As for `C=O`, the result was inactive.

As to `Cc1ccc(Nc2ccc(O)c3c2C(=O)c2ccccc2C3=O)cc1`, the call was inactive.

Take `CC(C)c1cccc(O)c1`: the result was inactive.

In the case of `CCCCCC(=O)OCCc1ccccc1`, the compound was classed as inactive.

With `CCOC(=S)SSC(=S)OCC`, the outcome was inactive.

The target of the next assay is Oxysterols receptor LXR-beta (Homo sapiens) (UniProt P55055). The assay is described as follows: ATG_LXRb_TRANS: Attagene TRANS-FACTORIAL HepG2 Assay for human Liver X Receptor beta (LXRb) (AID 2282981). The conditions noted are these: HepG2 Attagene TRANS GAL4-LXRb reporter, mRNA. The procedure, abridged:
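Transient transfection HepG2 (multiplexed RTUs, GAL4-UAS); NR-Gal4 chimera; 24 h exposure; RNA → RT-PCR → 6-FAM primer extension → HpaI → CE; increase vs DMSO.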
As to `C=CC(C)(CCC=C(C)C)OC=O` (configuration not stated), the compound was called inactive.

Regarding `CCCCOCCOCCSC#N`, the compound was classed as inactive.

For `COC(=O)OC`, the call was inactive.

In the case of `CN(C)CCCN`, the compound was called inactive.

On to `C[Si](O[Si](C)(C)C)O[Si](C)(C)C`, for which the call was inactive.

With `CC(CCO)CCCC(C)(C)O` (configuration not stated), the compound was called inactive.

On to `CC1=CCC2C(C1)C2(C)C` (configuration not stated), for which the compound was called inactive.

On to `CCCC(C)C=O` (configuration not stated), for which the compound was classed as inactive.

For `CCCCCCCCCCCCCCCCCC(=O)OCC(CC)CCCC` (configuration not stated), the outcome was inactive.

Take `C=C(C)C(=O)Nc1ccc(Cl)c(Cl)c1`: the result was inactive.

As for `COC(=O)c1ccc(C)cc1`, the compound was called inactive.

For the compound `Nc1cccc(S(=O)(=O)c2cccc(N)c2)c1`, the compound was called inactive.

As for `O=C1c2ccccc2C(=O)N1SC1CCCCC1`, the result was inactive.

On to `NNc1nc(-c2ccc(N)cc2)cs1`, for which the call was inactive.

Take `Cc1ccc(Nc2ccc(O)c3c2C(=O)c2ccccc2C3=O)cc1`: the outcome was inactive.

Take `COCCOCCOCCOCCOCCO`: the outcome was inactive.

With `COc1ccc(OC)c(OC)c1`, the result was inactive.

Another assay has as its target Hepatocyte nuclear factor 4-alpha (Homo sapiens) (UniProt P41235). Nature of the assay: ATG_HNF4a_TRANS: Attagene TRANS-FACTORIAL HepG2 Assay for human Hepatocyte Nuclear Factor 4 alpha (HNF4a) (AID 2282982). To be noted: HepG2 HNF4a transactivation reporter, mRNA readout. The procedure, abridged:
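Readout is fluorescent reporter-transcript fragments resolved by capillary electrophoresis after RT-PCR from HepG2 cells dosed for 24 h. Cells carried transfected GAL4-UAS reporter constructs measuring exogenous NR-GAL4 chimera activity; DMSO served as baseline.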
Turning to `C=CC(C)(CCC=C(C)C)OC=O` (configuration not stated), the call was inactive.

With `Nc1cc([N+](=O)[O-])ccc1O`, the call was inactive.

As for `CCc1c(C)cc(N)c(CC)c1N`, the result was inactive.

Consider `CCCCc1ccc(N)cc1`, for which the compound was classed as inactive.

As to `CCCCOCCOCCSC#N`, the compound was called inactive.

With `CN(C)CCCN`, the outcome was inactive.

As to `CC1=CCC2C(C1)C2(C)C` (configuration not stated), the call was inactive.

As for `CCCCCCCCCCCCCCCCCC(=O)OCC(CC)CCCC` (configuration not stated), the call was inactive.

As for `NCCNCCN`, the call was inactive.

As to `COC(=O)c1ccc(C)cc1`, the call was inactive.

As for `Nc1cccc(S(=O)(=O)c2cccc(N)c2)c1`, the outcome was inactive.

Consider `O=C1c2ccccc2C(=O)N1SC1CCCCC1`, for which the call was inactive.

For `C=O`, the outcome was inactive.

Consider `NNc1nc(-c2ccc(N)cc2)cs1`, for which the result was inactive.

On to `COCCOCCOCCOCCOCCO`, for which the call was inactive.

`Cc1ccc2sc3cccc(C)c3c2c1`: the outcome was inactive.

On to `CNC[C@H](O)c1cccc(O)c1`, for which the outcome was inactive.

On to `COc1ccc(OC)c(OC)c1`, for which the call was inactive.

Take `CCOC(=S)SSC(=S)OCC`: the compound was classed as inactive.
